# In ChEMBL document CHEMBL1157539, “Thousands of chemical starting points for antimalarial lead identification” (Nature, 2010):
# Legend:
# Format in all cases: functional
# Plasmodium falciparum [1] = experiment: GSK_TCMDC: Inhibition of Plasmodium falciparum 3D7 in whole red blood cells, using parasite LDH activity as an index of growth. Test compounds present at 2uM
# Plasmodium falciparum [2] = experiment: GSK_TCMDC: Inhibition of Plasmodium falciparum Dd2 in whole red blood cells, using parasite LDH activity as an index of growth. Test compounds present at 2uM
# HepG2 = experiment: GSK_TCMDC: Percent inhibition of human HepG2 cell line. Test compounds present at 10uM.
Compound,Inhibition (Plasmodium falciparum [1]) [%],Inhibition (Plasmodium falciparum [2]) [%],Inhibition (HepG2) [%]
CCCNC(=O)C1CCN(C(c2ccccc2)c2ccc(Cl)c(Cl)c2)CC1 (stereo not drawn),90,90,15
CC(=O)Oc1c(C2CCN(CCCCNC(=O)c3ccc(NC(=O)c4ccc(Cl)cc4)cc3)CC2)ccc2c1CCCC2,100,80,21
CCN(CC)C(=O)c1cccc(C=Cc2ccc(-c3c(C)[nH]c(C)c(Cl)c3=O)cc2)c1,96,96,9
CCC(C)CN1CCN(c2ccc(NC(=O)c3cccs3)cc2)CC1C.O=C(O)C(F)(F)F (stereo not drawn),94,94,0
OC(CNCc1ccco1)Cn1c2ccc(Br)cc2c2cc(Br)ccc21 (stereo not drawn),92,72,10
Cc1ncccc1C(=O)Nc1cccc(-c2cccc(-c3nc4cccc(C)c4[nH]3)c2)c1,93,69,6
O=C(Nc1cc(C(F)(F)F)cc(C(F)(F)F)c1)Nc1ccc(Cl)c(Cl)c1,100,100,58
CN(CC(=O)Nc1ccc(F)cc1)C(=O)c1ccc(-c2ccc(F)cc2)o1,89,84,3
Cc1ccccc1C1CCN(C2CCC(NC(=O)/C=C/c3cccc(Cl)c3F)CC2)CC1 (stereo not drawn),100,37,87
COc1ccc2ccccc2c1C=NN=c1cc[nH]c2ccc(F)cc12,87,10,11
Cc1nc2c(c([O-])c1Cl)-c1ccc(Oc3cccc(C(F)(F)F)c3)cc1C2=O.[Na+],94,95,25
Cc1ccc(CN2CCCCC(NC(=O)c3cc4ccccc4s3)C2)cc1.O=C(O)C(F)(F)F (stereo not drawn),94,8,9
Cc1cc(CN2CCCC(OC(c3ccc(F)cc3)c3ccc(F)cc3)C2)ccc1O (stereo not drawn),89,82,28
Cc1ccc(Nc2nccc(NCC(O)c3ccc(C(F)(F)F)cc3)n2)cc1 (stereo not drawn),100,100,53
O=C(NCc1ccccc1F)c1ccc(N2CCC(NCc3cccc(-n4cccn4)c3)CC2)cc1,89,3,9
Cc1[nH]c(C)c(-c2ccc(Oc3ccc(Cl)cc3)cc2)c(=O)c1Br,97,96,12
Cc1nn(-c2ccccc2)c2nc(-c3ccccc3)cc(C(=O)N3CCOCC3)c12,93,67,6
COc1ccc2nccc([C@@H](O)CN3CCC(NCc4cc5cc(C)ccc5s4)CC3)c2c1.O=C(O)C(=O)O,92,74,13
COc1ccc(C=NNc2nc3ccccc3[nH]2)cc1O,95,13,15
O=C(Nc1cccc(CN2CCCN(CC3CCCCC3)CC2)c1)c1ccc(Cl)c(Cl)c1.O=C(O)C(F)(F)F,91,15,39
CCOc1ccc2ccccc2c1CNCCCCCCNCc1c(OCC)ccc2ccccc12.CS(=O)(=O)O,100,89,100
